# Source: PubChem
# A selection follows.
# aSyn 5UTR act: Activators working through SNCA 5'UTR binding (MLPCN); AID 1814; 300,000 compounds, 7.1% hits; alpha-synuclein 5'UTR reporter, activators screen; activity score, % (tested at 7.5 µM), hits read low; in the data active = activity score below about -60%
# * hit, by the source's call.
SMILES,aSyn 5UTR act
CCCCOc1ccccc1NC(=O)Cn1c(-c2nonc2N)nc2ccccc21,124.2
Cc1cccc(NC2=NC(C)(C)N=C(N)N2)c1,98.4
O=C(CSc1nnc(-c2ccccn2)o1)Nc1ccc(F)cc1,-93.8*
O=[N+]([O-])c1ccc(NNC(=S)Nc2ccc(F)cc2)cc1,-157.2*
Cc1cc(C)n2nc(C(=O)Nc3ccc4c(c3)OCO4)nc2n1,-112.9*
COc1ccc(/C=C2\SC(=N)N(c3nccs3)C2=O)cc1OC,64.9
O=C(CSc1ncnc2c1cnn2-c1ccccc1)NC1CCCC1,-64.2*
N#Cc1cnn2c1nc(N1CCCCC1)c1ccccc12,64.3
COc1ccc(-c2nnc(N(C)C(=O)c3ccno3)s2)cc1,-138.1*
Cc1ccc(NC(=O)C2CCCN(c3ncccn3)C2)cc1C (stereo not drawn),-125.4*
Cc1nc2ccc(-c3ccccc3)cc2o1,-79.1*
COc1ccccc1CCC(=O)Nc1ccc(C)cc1Cl,-160.2*
O=[N+]([O-])c1cc(-c2n[nH]c(-c3ccccc3)n2)cc([N+](=O)[O-])c1,-75.8*
Cc1ccc(Oc2nnc(-c3ccc(C)cc3)c3ccccc23)cc1,-92.7*
CN(C)Cc1c(O)ccc2cc(-c3nc4ccccc4n3C)c(=O)oc12,-70.4*
O=C(/C(=C(\[O-])c1ccccc1)[n+]1ccc2ccccc2c1)c1ccccc1,-71.7*
Clc1ccccc1CSc1cc2c(nn1)-c1ccccc1CC2,-132.1*
Oc1ccc(-c2csc(Nc3ncccn3)n2)cc1O,-177.8*
COc1cc(/C=N/N=C2/NC(=O)C(CC(=O)O)S2)ccc1OCc1ccc(Cl)cc1 (stereo not drawn),-148.6*
O=C(Nc1nnc(/C=C/c2ccccc2)s1)c1ccco1,-83.2*
Cc1occc1C(=O)Nc1ccc2c(c1)OCO2,-144.4*
COC(=O)c1c(C)[nH]c(C(=O)/C=C/c2ccccc2)c1C,-107.3*
Cc1ccc(NC(=O)c2ccc(Cl)nc2)cc1,-116.2*
Cc1ccc(NC(=O)O/N=C/c2c(C)nn(C(C)(C)C)c2C)cc1Cl,76.9
N#Cc1cc2c(N)c(C(=O)Nc3ccccc3)sc2nc1N,-124.4*
SMILES,aSyn 5UTR act
O=c1c2cc(Br)ccc2[nH]c(=S)n1Cc1ccccn1,-70.0*
O=C(Nc1cccc(F)c1)c1ccc(CSc2ccccc2)o1,-121.3*
CN(C)c1ccc(NC(=O)c2ccc(Cn3cc([N+](=O)[O-])cn3)cc2)cc1,-72.9*
O=c1[nH]c(COc2ccc(Cl)cc2Br)nc2ccccc12,-123.1*
O=C(N/N=C/c1ccccc1Cl)c1ccc(F)cc1,-189.0*
CSc1nc2ccc3nc(NC(=O)c4cccs4)sc3c2s1,-369.6*
CCC(CC)c1nnc(NC(=O)c2ccc3c(c2)OCO3)s1,-169.1*
CC(Sc1nnc(-c2cccnc2)n1-c1ccccc1)C(=O)NCc1ccc2c(c1)OCO2 (stereo not drawn),-71.5*
CC(C)(C)c1ccc(-c2nc(N)nc(N)n2)cc1,-89.5*
CCOC(=O)C(C)Oc1cccc2c(=O)n(CC(=O)NCc3ccco3)ccc12 (stereo not drawn),73.0
N/C(=N\OC(=O)/C=C/c1ccccc1Cl)c1ccncc1,-126.1*
O=C(NC(=S)Nc1ccccn1)c1ccccc1,-133.4*
COc1ccc(Nc2oc(COc3ccc(C)cc3)nc2C#N)cc1,67.9
CN1C(=O)C(O)(c2nnc(-c3ccccc3)o2)c2ccccc21 (stereo not drawn),-96.0*
NC(=O)c1ccccc1NC(=O)/C=C/c1ccccc1,-116.5*
O=C(N=C1c2ccccc2CN1c1ccc(F)c(F)c1)c1cccnc1,-83.7*
CN1CCN(C2=C(Cl)C(=O)N(Cc3ccccc3)C2=O)CC1,-119.6*
Cc1cccc(C(=O)NC(=S)Nc2ccc(N3CCOCC3)cc2)c1,-65.7*
O=C(c1ccccc1)c1coc2c1C(=O)c1ccccc1C2=O,-80.5*
O=C(N/N=C\c1cc2c(cc1Cl)OCO2)c1cccs1,-67.4*
CCCCC(=O)NC(c1ccccc1)c1ccc2cccnc2c1O (stereo not drawn),67.9
Clc1ccc2oc(-c3cccnc3)nc2c1,-119.2*
COC(=O)C1CCN(C(=O)c2oc3c(Cl)cc(C)cc3c2C)CC1,-74.1*
O=C(NC(=S)Nc1nc2ccc(F)cc2s1)c1ccco1,-170.7*
CCC1SC(=NC(=O)c2ccc(Cl)c(Cl)c2)NC1=O (stereo not drawn),-75.5*
SMILES,aSyn 5UTR act
CCCN(CCC)S(=O)(=O)c1ccc(C(=O)Nc2nnc(-c3cccc(OC)c3)o2)cc1,69.9
O=c1c(-c2ccc3c(c2)OCCO3)coc2cc(OC3OC(CO)C(O)C(O)C3O)ccc12 (stereo not drawn),-86.3*
Cc1nccc(-c2ccc(-n3cnc4ccccc43)cc2)n1,-96.3*
CCc1ccc2c(c1)[C@]1(C(=O)N2)[C@@H]2C(=O)N(Cc3ccccc3)C(=O)[C@@H]2[C@@H]2CCCN21,-77.8*
CCCc1ccc2oc(C(=O)NCc3nnc(C)o3)c(C)c2c1,-127.9*
CC1CCN(c2oc(-c3cccc4ccccc34)nc2C#N)CC1,-142.4*
Cc1ccn2cc(CSc3ccccc3N)nc2c1,-97.3*
